According to PubChem BioAssay:
“And” between values parts separate entries of the source, which are not always exact repeats. Identical values can stand only once.

test system: Human papillomavirus type 1a protein E7 (residues 44-93); assay: HPV1a E7 fragment binders on microarrays, primary screen, biochemical, small-molecule microarray, residues 44-93, 635 nm fluorescence (AID 1108); conditions: small-molecule microarray binding, fluorescence 635 nm; higher = more signal;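 note: E7 fragment applied at 1 µg/mL in TBST for 1 h at 4 C; score combines spot fluorescence with its signal to noise ratio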

For `COC(=O)C1=C(C)N(Cc2ccccc2)[C@]23O[C@](C(=O)OC)(C(=O)N2[C@@H]1c1ccccc1)[C@@H](C(=O)OC)[C@H]3C(=O)OC`, which composite z-score is on record?
Its composite z-score is -1.08 and 0.025.

With `C=C[C@H](C)[C@@H](O)c1ccc(OCCO)cc1` as the compound, how does the composite z-score read?
Its composite z-score is -1.92 and -0.467.

With `C=CCN(CCCC)C(=O)C1N(c2c(Cl)cccc2CO)C(=O)C2C(C(=O)O)C3C=CC21O3` (stereo not given) as the compound, how does the composite z-score read?
The composite z-score was -1.84 and 0.389.

For `CCCNC(=O)OC[C@H]1O[C@H](CCON=C(C)CCN2CCc3nc(-c4ccccc4)c(-c4ccccc4)cc3C2)C=C[C@@H]1Oc1ccc(OC)cc1`, which composite z-score is on record?
Its composite z-score is 0.518.

Which composite z-score does the source give for `COC(=O)c1c2oc(c1C(=O)OC)C(=O)N[C@@H](Cc1ccccc1)Cn1cc(nn1)C1(CCCCC1)NC(=O)N[C@H](CO)CC2` here?
Its composite z-score is 0.773 and 0.664.

For `C=CCN(Cc1ccccc1)C(=O)C(c1cccs1)N(C(=O)/C=C\C(=O)O)c1ccc(CCO)cc1` (stereo not given), which composite z-score is on record?
Its composite z-score is -0.325 and -0.505.

test system: not listed separately; assay: modulators of HCV replicon luciferase signal, primary screen, HCV replication inhibitor project, Huh7 cells, luciferase reporter (AID 1109); conditions: 48 h, higher = more signal;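 note: huh7 hepatoma cells harbouring a luciferase neomycin HCV replicon reporter; luciferase luminescence as measure of HCV replicon replication; test concentration not given here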

Which z-score does the source give for `C[N+](C)(C)CCCCNC(=O)[C@H]1C[C@H]2C(=O)N[C@@H](CCCC[N+](C)(C)C)C(=O)N2[C@H]1c1ccc(O)cc1` here?
Its z-score is -0.999 and 0.723.

Which z-score does the source give for `CO[C@@H]1COC(=O)[C@H](Cc2ccccc2)NC(=O)CC=C[C@@H](C)[C@H](OC)COC(=O)[C@@H](C)NC(=O)CC=C[C@H]1C` here?
The z-score was -0.198 and 0.903.

With `CCOC(=O)c1ccc(NC(=O)O[C@H]2[C@H](OC(=O)Nc3ccccc3)[C@H](OC(=O)Nc3ccccc3)[C@@H](OC)O[C@@H]2CO)cc1` as the compound, how does the z-score read?
The z-score was -3.29 and -3.49.

For `CC(C)OC(=O)C=C1C[C@@H](c2ccccc2)O[C@@H](c2ccccc2)O1`, which z-score is on record?
The z-score was -2.1 and -1.36.

With `C=CCN(C(=O)C1N(CCOCCO)C(=O)C2C(C(=O)O)C3C=CC21O3)c1ccc(OC)cc1` (stereo not given) as the compound, how does the z-score read?
Its z-score is 0.51 and -0.102.

Which z-score does the source give for `CCCC[C@@H]1CN2[C@H](c3ccc(Br)cc3)[C@@H](C)CC[C@H]2C(=O)O1` here?
The z-score was -0.403 and -0.983.

Which z-score does the source give for `COC(=O)[C@@]1(Cc2ccc(OC)cc2)[C@H]2c3cc(C(=O)N(C)C)n(Cc4ccc(O)c(OC)c4)c3C[C@H]2CN1C(=O)c1ccccc1` here?
The z-score was -1.33 and -1.83.

For `CCOC(=O)NN=C1C[C@@H](O)[C@@H](O)[C@@H]2[C@@H]3C(=O)N(Cc4ccc5c(c4)OCO5)C(=O)[C@@H]3CC[C@@H]12`, which z-score is on record?
The z-score was -0.398.

For `C=CCN(CCCC)C(=O)C(c1cccs1)N(CCOCCO)C(=O)/C=C\C(=O)O` (stereo not given), which z-score is on record?
Its z-score is -0.166 and 0.999.

Which z-score does the source give for `C=CCN(CCCCC)C(=O)C(c1cccs1)N(C(=O)/C=C\C(=O)O)c1c(Cl)cccc1CO` (stereo not given) here?
The z-score was -0.651 and -0.698.

With `CC(CO)N1C(=O)[C@@H]2C3C(=O)OCCC=C[C@H]3OC23C=CCN(c2ccc4ccccc4c2)C(=O)[C@@H]13` (stereo not given in full) as the compound, how does the z-score read?
Its z-score is -0.466 and -0.213.

For `C=C[C@@H](C)[C@@H](O)c1ccc(O)c2ccccc12`, which z-score is on record?
The z-score was -1.55 and -2.15.

For `C=CCN(C(=O)C1N(CCCCCCO)C(=O)C2C(C(=O)O)C3C=CC21O3)c1ccc(OC)cc1` (stereo not given), which z-score is on record?
Its z-score is -0.67 and -0.824.

Which z-score does the source give for `CC[C@@H]1C(Sc2ccccc2)C(C(=O)O)[C@H](c2ccc(C)cc2)N1S(=O)(=O)c1ccc(C)cc1` (stereo not given in full) here?
Its z-score is -0.17 and -0.556.

With `CC(C)=NO[C@@H](C)c1cc(-c2c(C)cc(C)cc2C)no1` as the compound, how does the z-score read?
Its z-score is -0.527.

Which z-score does the source give for `C[N+](C)(C)CCCCCCNC(=O)[C@H]1C[C@H]2C(=O)N[C@@H](CCCC[N+](C)(C)C)C(=O)N2[C@H]1c1ccc(O)cc1` here?
The z-score was -0.0901 and 0.0595.

For `C=CCN(C(=O)C(c1cccs1)N(C(=O)/C=C\C(=O)O)c1ccc(CCO)cc1)C(C)(C)C` (stereo not given), which z-score is on record?
Its z-score is -0.18 and 0.135.

Which z-score does the source give for `C=C[C@@H](OC)[C@H](O)c1ccc(OC)c(O)c1` here?
The z-score was 0.552 and -0.127.

With `C#CCCCON=C1C[C@@H](O)[C@@H](O)[C@@H]2[C@@H]3C(=O)N(C4CCCCC4)C(=O)[C@@H]3CC[C@H]12` as the compound, how does the z-score read?
The z-score was -0.147.

Which z-score does the source give for `CC(C)N1CC=CC23O[C@@H]4C=CCCOC(=O)C4[C@H]2C(=O)N(C(C)CO)[C@@H]3C1=O` (stereo not given in full) here?
The z-score was 0.179 and -0.144.

Which z-score does the source give for `CCOC(=O)[C@@H]1CC=C2CC1C(=O)N1CCC[C@@H]1[C@H]2O[Si](C)(C)C(C)(C)C` (stereo not given in full) here?
Its z-score is -0.558 and -1.14.

With `C=CCN(CCCC)C(=O)C(c1cccs1)N(C(=O)/C=C\C(=O)O)c1ccc(CCO)cc1` (stereo not given) as the compound, how does the z-score read?
The z-score was -1.03 and 0.741.

Which z-score does the source give for `COC(=O)[C@H](C)NC(=O)CCC1CC(OC(=O)NCCc2ccc(F)cc2)CC2(CCCC(COC(=O)NCCCN3CCCC3=O)O2)O1` (stereo not given in full) here?
The z-score was -2.21.

With `C[C@@H]1CC[C@@H](C(=O)O)N[C@H]1c1ccc(-c2ccco2)cc1` as the compound, how does the z-score read?
The z-score was -0.305.

With `CCOC(=O)C[C@H]1[C@H](OC(=O)c2ccccc2-c2ccccc2)[C@@H](NC(=O)c2ccccc2)c2cc(OCCCO)ccc2N1C(=O)c1ccc2ccccc2n1` as the compound, how does the z-score read?
The z-score was -1.19 and -0.583.

Which z-score does the source give for `COC(=O)C1=C(C)N(Cc2ccccc2)C2=C3C(=O)N(C)C(=O)[C@@H]3[C@@](O)(C(=O)OC)C(=O)N2[C@@H]1c1ccccc1` here?
Its z-score is -0.0888 and 1.05.

With `CC(C)CON=C1C[C@@H](O)[C@@H](O)[C@@H]2[C@@H]3C(=O)N(c4cccc(Oc5ccccc5)c4)C(=O)[C@@H]3CC[C@H]12` as the compound, how does the z-score read?
The z-score was 0.802.

Which z-score does the source give for `C=C[C@@H](OC)[C@H](O)c1ccc(OCCO)cc1` here?
The z-score was 0.241 and -0.0944.

For `CC(CO)N1C(=O)[C@@H]2C3C(=O)OCCC=C[C@H]3OC23C=CCN(c2ccc(Cl)cc2)C(=O)[C@@H]13` (stereo not given in full), which z-score is on record?
The z-score was -0.229 and -0.964.

With `C=CCN(CCCCC)C(=O)C1N(CCOCCO)C(=O)C2C(C(=O)O)C3C=CC21O3` (stereo not given) as the compound, how does the z-score read?
The z-score was -0.586 and 0.715.

With `C=CCN(C(=O)C1N(CCCCCCO)C(=O)C2C(C(=O)O)C3C=CC21O3)C(C)(C)C` (stereo not given) as the compound, how does the z-score read?
The z-score was 0.31 and -0.387.

Which z-score does the source give for `COC(=O)C1=C(C)N(Cc2ccccc2)C2=C(C(C)=O)C[C@@](O)(C(=O)OC)C(=O)N2[C@@H]1c1ccccc1` here?
The z-score was -0.347 and 1.11.

Which z-score does the source give for `C=CCN(C(=O)C(c1cccs1)N(CCOCCO)C(=O)/C=C\C(=O)O)C(C)(C)C` (stereo not given) here?
The z-score was 0.399 and -0.274.

Which z-score does the source give for `COC(=O)C1=C(C)N(Cc2ccccc2)[C@]23O[C@](C(=O)OC)(C(=O)N2[C@@H]1c1ccccc1)[C@@H](C(=O)OC)[C@H]3C(=O)OC` here?
Its z-score is -0.685 and 1.33.

Which z-score does the source give for `C=C[C@H](C)[C@@H](O)c1ccc(OCCO)cc1` here?
Its z-score is 0.15 and 0.616.

For `C=CCN(CCCC)C(=O)C1N(c2c(Cl)cccc2CO)C(=O)C2C(C(=O)O)C3C=CC21O3` (stereo not given), which z-score is on record?
Its z-score is -0.325 and -0.567.

For `CCCNC(=O)OC[C@H]1O[C@H](CCON=C(C)CCN2CCc3nc(-c4ccccc4)c(-c4ccccc4)cc3C2)C=C[C@@H]1Oc1ccc(OC)cc1`, which z-score is on record?
The z-score was -3.28.

For `COC(=O)c1c2oc(c1C(=O)OC)C(=O)N[C@@H](Cc1ccccc1)Cn1cc(nn1)C1(CCCCC1)NC(=O)N[C@H](CO)CC2`, which z-score is on record?
The z-score was -0.16 and -0.583.

For `C=CCN(Cc1ccccc1)C(=O)C(c1cccs1)N(C(=O)/C=C\C(=O)O)c1ccc(CCO)cc1` (stereo not given), which z-score is on record?
The z-score was 0.0048 and 0.875.
